Source: PubChem BioAssay (The Scripps Research Institute Molecular Screening Center)
Only some compounds are listed: those with a hit (about 2.9% of all), similar ones and a draw of the others.
ADAM17 inh: ADAM17 inhibition, QFRET primary screen | actives 0.83% (n = 370,000) | inhibition, % at 6.95 µM | AID 720648 | recombinant ADAM17, EDANS/DABCYL FRET peptide cleavage;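 active = inhibition above the mean of compounds lying between control limits plus 3 SD, set per campaign, cut at about 8.5% in these data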
PLCg1 inh: blocks human PLC-gamma1 enzyme activity | P19174 | purified PLC-gamma1, fluorogenic substrate, fluorescence | inhibition, % at 12.2 µM | actives 0.84% (n = 370,000) | AID 720700; in the data active = inhibition above about 9.5%
ADAM10 inh: ADAM10 inhibition, QFRET primary screen | O14672 | recombinant ADAM10, EDANS/DABCYL FRET peptide cleavage, 3 h | inhibition, % at 7 µM | actives 0.62% (n = 370,000);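 active = inhibition above a per-campaign cutoff equal to the mean of compounds falling between control-based bounds plus 3 SD, cut at about 20% in these data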
PLCb3 inh: inhibitors of human phospholipase C beta3; Purified PLC-beta3, fluorogenic substrate, fluorescence; Q01970; actives 0.18% (n = 370,000); inhibition, % at 12.2 µM; in the data active = inhibition above about 11%
proKLK7 act: activates the human kallikrein-7 zymogen | purified proKLK7, EDANS-DABCYL substrate fluorescence; 100% is mature enzyme control, 0% vehicle | activation, % at 7 µM | actives 0.9% (n = 370,000) | AID 652039;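 active = activation above the mean of all tested compounds plus 3 SD, computed per campaign excluding outliers beyond control limits, cut at about 13% in these data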
Target sequence (P49862 whole entry, looked up): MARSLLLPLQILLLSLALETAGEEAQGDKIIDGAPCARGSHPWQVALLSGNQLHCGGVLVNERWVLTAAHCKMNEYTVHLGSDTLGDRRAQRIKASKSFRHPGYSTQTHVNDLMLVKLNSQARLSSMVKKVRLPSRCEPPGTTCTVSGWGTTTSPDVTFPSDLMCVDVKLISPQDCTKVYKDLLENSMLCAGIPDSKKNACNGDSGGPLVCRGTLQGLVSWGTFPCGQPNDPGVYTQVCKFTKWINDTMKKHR
proKLK7 act conf: proKLK7 activation, confirmation; shares compounds with proKLK7 act; purified proKLK7, EDANS-DABCYL substrate fluorescence; scaled: vehicle 0, mature enzyme 100; activation, % at 7 µM; actives 68% (n = 3,200);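 active = activation, as change over the incubation, above the mean of all tested compounds plus 3 SD, cut at about 13% in these data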
EDANS-DABCYL int: fluorescence interference counter-screen for KLK7 activators; shares compounds with proKLK7 act; EDANS-DABCYL substrate fluorescence interference, no enzyme, 4 h; solvent 0%, active enzyme control 100%; activation, % at 7 µM; actives 80% (n = 3,200); AID 686952;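 active = activation above the all-compound mean plus 3 SD, ignoring values outside control-based bounds, cut at about 4.8% in these data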;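 note: value is the 4 h activation minus the activation read at time zero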
EDANS interf: EDANS fluorescence interference in dose response, no enzyme. actives 20% (n = 250). EDANS-DABCYL peptide fluorescence interference. EC50, µM. shares compounds with proKLK7 act;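 active = compounds that raise the fluorescence signal in this interference counterscreen, with EC50 at or below 10 µM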;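 note: intact quenched peptide substrate alone read at 355 nm excitation and 520 nm emission; signal is fluorescence gain from T0 to T4 after four hours at room temperature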
Each line names hits and unclear results; the compound was inactive in the other large screens (follow-up assays come after a bar, where shown).

COc1c2ccoc2nc2c(OC)c(OCC(OC(C)=O)C(C)(C)O)ccc12 (stereo not drawn)	proKLK7 act 18.5 | proKLK7 act conf 13.3 | EDANS-DABCYL int 13.4
CCOC(=O)[C@]12CCCC3=C1N(CCC3)C(=O)[C@@H](CC(=O)NCCC(C)C)C2	none
COC(=O)CSc1ccc2c(N)c(C(=O)OC)sc2c1	proKLK7 act 45 | proKLK7 act conf 27 | EDANS-DABCYL int 29
CNS(=O)(=O)c1cc(S(=O)(=O)NC)c2cccc3c2c1NC3=O	proKLK7 act 20.9 | proKLK7 act conf 20.8 | EDANS-DABCYL int 20.7
CC(=O)N1CCC2(CC1)CC(=O)c1cc(OCC(=O)NCc3ccc(C)cc3)ccc1O2	proKLK7 act 35 | proKLK7 act conf 26 | EDANS-DABCYL int 46
O=C(CC(SCc1ccco1)c1ccc(O)cc1)c1cccs1 (stereo not drawn)	proKLK7 act 25.1 | proKLK7 act conf 15.7 | EDANS-DABCYL int 14.1
CC[C@@H]1CN(C)[C@H]2Cc3c([nH]c4ccccc34)C(=O)C[C@@H]1[C@@H]2C(=O)OC	proKLK7 act 16.8 | proKLK7 act conf inactive | EDANS-DABCYL int 5.2
CC(OC(=O)C1CC(=O)N(Cc2ccco2)C1)C(=O)Nc1ccccc1[N+](=O)[O-] (stereo not drawn)	none
COc1ccc(CC2NCCC3=CC(=O)CCC32)cc1O (stereo not drawn)	none
CN1CCC[C@H]1CCNc1ccc2c(=O)c3ccccc3n(C)c2c1	proKLK7 act 49 | proKLK7 act conf 84 | EDANS-DABCYL int 80
COCCCNC(=O)C[C@H]1C[C@@]2(C(=O)OC)C(=C[C@H](C(C)(C)C)O[C@@H]2C)N(Cc2cccc3ccccc23)C1=O	none
CC1(C)S[C@@H]2[C@H](NC(=O)[C@H](N)c3ccccc3)C(=O)N2[C@H]1C(=O)OC1OC(=O)c2ccccc21 (stereo partly drawn)	proKLK7 act 16 | proKLK7 act conf inactive | EDANS-DABCYL int 4.6
O=C(NCCN1CCOCC1)c1cc2c(=O)n3ccccc3nc2n1Cc1ccccc1	proKLK7 act 41 | proKLK7 act conf 81 | EDANS-DABCYL int 73
COc1ccc(Cl)cc1C(=O)Nc1nc2ccccc2[nH]1	proKLK7 act 27 | proKLK7 act conf inactive | EDANS-DABCYL int inactive
CCCc1cc(=O)oc2cc(OC(=O)CN3C(=O)NC4(CCCC4)C3=O)ccc12	proKLK7 act 62 | proKLK7 act conf 224 | EDANS-DABCYL int 193
CCN(CC)C(=O)Cn1cc(C(=O)C(=O)N2CCCc3ccccc32)c2ccccc21	none
CC(C)N(C(=O)[C@H]1C[C@H](CC(=O)NC(C)(C)C)C(=O)N2CCc3c([nH]c4cc(-c5ccco5)ccc34)[C@]12C)C(C)C	proKLK7 act 20.4 | proKLK7 act conf inactive | EDANS-DABCYL int 19.6
CN1CCO/C1=C(\C(Cl)=C(Cl)Cl)[N+](=O)[O-]	none
CCCOc1ccc(N2C(=O)CC(N(O)c3ccccc3)C2=O)cc1 (stereo not drawn)	proKLK7 act 112 | proKLK7 act conf 120 | EDANS-DABCYL int 125
CC1CCCCN1Cc1c(O)ccc2c(=O)c(-c3ccccc3)coc12 (stereo not drawn)	proKLK7 act 33.6 | proKLK7 act conf 70.5 | EDANS-DABCYL int 69.1
Cc1cccc(N=c2oc3cc(O)ccc3cc2C(N)=O)c1	proKLK7 act 53 | proKLK7 act conf 27 | EDANS-DABCYL int 27
COc1cc(-c2c(C(=O)c3ccccc3)[nH]c(N)c2C(=O)NCCc2c[nH]c3ccccc23)ccc1F	none
COc1ccc([C@H]2OC(=O)C[C@H]2C(=O)N2CCN(c3ccccc3Cl)CC2)cc1OC	none
CCn1c(=O)cc(SCC(=O)N(C)Cc2ccccc2)c2ccccc21	none
Cc1c[nH]c2cccc(-c3cccc4ccccc34)c12	none
Cc1ccccc1N1C(=O)CC(N(O)c2ccccc2)C1=O (stereo not drawn)	proKLK7 act 363 | proKLK7 act conf 317 | EDANS-DABCYL int 330
COc1ccccc1OCCC(=O)OCC(=O)Nc1cc(S(=O)(=O)N2CCOCC2)ccc1Cl	none
CCNC(=S)NNC(=O)c1cccn(Cc2ccc(Cl)cc2Cl)c1=O	proKLK7 act 32 | proKLK7 act conf 31 | EDANS-DABCYL int 47
Cc1cccn2c(=O)c3cc(C(=O)N(C)C)n(C)c3nc12	proKLK7 act 26 | proKLK7 act conf 27 | EDANS-DABCYL int 29
Cc1ccc(S(=O)(=O)Nc2ccccc2CNc2ccc(Br)cn2)cc1	none
Cc1ccc(C23OCCN2CCn2nc4ccccc4c23)cc1 (stereo not drawn)	proKLK7 act 43.9 | proKLK7 act conf inactive | EDANS-DABCYL int inactive
CCN(CC)CCCNC(=O)c1cc2c(=O)n(CC)c3ccccc3c2s1	none
Cc1ccc2nc3c(cc(C(=O)NCC4CCCO4)c(=N)n3C3CCCC3)c(=O)n2c1 (stereo not drawn)	proKLK7 act 80.8 | proKLK7 act conf 71.9 | EDANS-DABCYL int 81.0
CCOC(=O)c1[nH]c2ccc(Br)cc2c1NC(=O)CCN1CCC(C)CC1	none
Cc1c(CC(=O)N2CCN(C(=O)C3COc4ccccc4O3)CC2)c(=O)oc2c(C)c(O)ccc12 (stereo not drawn)	proKLK7 act 39.5 | proKLK7 act conf 69.8 | EDANS-DABCYL int 69.7
COC1OCC(O)C(NC(=O)N(C)N=O)C1O (stereo not drawn)	none
O=C(Nc1nc2ccccc2[nH]1)c1cc2ccccc2o1	proKLK7 act 16 | proKLK7 act conf 44 | EDANS-DABCYL int 44
CCCCN1C[C@@H](COCc2ccccc2)Oc2cc(F)ccc2S1(=O)=O	none
CCOC(=O)c1[nH]c2cc3c(cc2c1NC(=O)CN1CCN(CCO)CC1)OCO3	proKLK7 act 49 | proKLK7 act conf 26 | EDANS-DABCYL int 29
COc1ccc(S(=O)(=O)NCc2cn3c(C)csc3n2)cc1F	none
Cc1ccc(Cl)cc1NC(=O)C1CCCCC1C(=O)O (stereo not drawn)	proKLK7 act 15 | proKLK7 act conf inactive | EDANS-DABCYL int inactive
